Source: ChEMBL document CHEMBL4513216, “Probing the Open Global Health Chemical Diversity Library for Multistage-Active Starting Points for Next-Generation Antimalarials” (ACS Infect Dis, 2020)
The whole screen tested about 68,000 compounds, of which about 2,700 (4%) showed an effect of 50% or more. The sample as a whole holds a higher share of strong results than the screen did.

system: Plasmodium berghei; experiment: Screen against P. berghei liver stage (PbLuc), transformed with Luciferase, at 2uM; type: functional, HepG2; conditions: tested at 2 uM

Row | SMILES | INHIBITION [%]
1 | CCCN1CCN(C(=O)c2cc3ccccc3cn2)[C@H]2CS(=O)(=O)C[C@H]21 | 35.01
2 | CCc1ncncc1C(=O)NCCNC(=O)c1ccc(C)c(F)c1 | -18.39
3 | CCc1nc(C2CCCN(C(=O)c3cccc(C(N)=O)c3)C2)no1 (configuration not stated) | -12.41
4 | CN(Cc1cc2n(n1)CCCN(C(=O)N1CCCC1)C2)Cc1nccs1 | -10.4
5 | Cc1cc2c(=O)n(CCSc3cnn[nH]3)cnc2s1 | 39.99
6 | CN(C)C(=O)CN1C[C@H]2CN(Cc3cccc(F)c3)C(=O)[C@H]2C1 | 53.98
7 | COCC1c2c(cnn2CC2CC2)CCN1Cc1ccc(OC)cc1 (configuration not stated) | -4.92
8 | Cc1ccc2nc(C3CCCN3Cc3scnc3C)[nH]c2c1 (configuration not stated) | 47.23
9 | Cn1c(CCNC(=O)Nc2cn[nH]c2)nc2ccc(F)cc21 | 55.36
10 | NC(=O)NC(=O)C(c1ccccc1)N1CCN(Cc2ccc(Cl)s2)CC1 (configuration not stated) | -72.31
11 | CN(CC(F)(F)F)C(=O)Cn1cc(NC(=O)C(C)(C)C)cn1 | -48.48
12 | Cn1cc(C(=O)N2CCCC(C(=O)CCc3ccccc3)C2)cn1 (configuration not stated) | 18.12
13 | COCCN(Cc1ccc(C)o1)C(=O)Nc1nnc2ccccn12 | 33.9
14 | O=C(Cn1ccc(C(=O)O)n1)Nc1c(Cl)cccc1Cl | 25.07
15 | CCN1CCCN(C(=O)c2cnc(OC(C)C)c(Cl)c2)CC1 | -16.16
16 | CC[C@@H](c1ccccc1)n1c(C2CC2)n[nH]c1=O | 43.05
17 | CN(Cc1ccccc1)C(=O)Cn1nc(N2CCSCC2)ccc1=O | 22.88
18 | CCNC(c1ccc(F)cc1)c1cccnc1 (configuration not stated) | -49.8
19 | COCCC(=O)NC(C)(C(N)=O)c1cccc(Cl)c1 (configuration not stated) | 7.37

Row | SMILES | INHIBITION [%]
20 | CCN(CC)C(=O)CCc1nc(-c2cnn3c(C)cc(C)nc23)no1 | -23.48
21 | COCc1ncc(CN2CCC3(CCNCC3)CC2)cn1 | -8.84
22 | Cc1ccc(CN2CCc3[nH]nc(C(=O)N4CCNC(=O)C4)c3C2)s1 | 57.85
23 | CCS(=O)(=O)N1CCCC(c2ccnc(N(C)C)c2)C1 (configuration not stated) | 59.91
24 | CCN1C(=O)CCC12CCCN(CCc1ccccc1)C2 (configuration not stated) | 56.76
25 | CCN1Cc2cc(F)ccc2N(C(C)=O)CCC1=O | -10.65
26 | CC(C)(C)S(=O)(=O)CCNC(=O)NCCCc1cccc(F)c1 | 26.02
27 | CCc1nn(C)c(Cl)c1CN1CCN(c2ccc(C(N)=O)cn2)CC1 | 33.16
28 | CC(C)c1cnc(CN(C)C2CCN(CCCc3cnn(C)c3)C2)o1 (configuration not stated) | 59.23
29 | O=C(NCc1ccccn1)C1CN(c2nc3ccccc3s2)CCN1 (configuration not stated) | 56.21
30 | O=C(O)c1nnn(-c2ccc(OC(F)(F)F)cc2)c1-c1ccncc1 | 3.22
31 | N#CCCN(CCC#N)C(=O)c1ccc(OCC2CC2)cc1 | 5.98
32 | Cc1cc(CN2CC[C@H]3C[C@H](C(=O)N4CCC(C)CC4)O[C@H]3C2)no1 | 34.88
33 | O=C(NC1CCCN(c2ccccc2Cl)C1)c1ccc(=O)[nH]n1 (configuration not stated) | 42.88
34 | COCC(=O)N1C[C@@H]2CCCO[C@@H]2[C@H](N(C)Cc2ccco2)C1 | -17.76
35 | Cc1nc(N2CCC3(CCCNC3=O)C2)nc2c1CCCC2 (configuration not stated) | 62
36 | c1ccc(Cc2noc(CN3CCc4cncnc4C3)n2)cc1 | 56.02
37 | CNC(=O)c1cccc(CNC(C)c2cc(Cl)ccc2OC)c1 (configuration not stated) | 19.81
38 | CC(=O)N1CCCN(C(=O)c2cnc(OC(C)C)c(Cl)c2)CC1 | 31.51

Row | SMILES | INHIBITION [%]
39 | CCc1ccc(CNC(=O)CCNc2ncccn2)s1 | -18.99
40 | CC(C)=CCN1C(=O)[C@@H]2CC[C@H]1CN(Cc1cccnc1N)C2 | 16.01
41 | Cc1cc(C)c2nc(CN3CCC(C#N)CC3)cc(O)c2c1 | 3.91
42 | Cc1cccnc1CC(C)Nc1nc(N)nc2c1CCNC2 (configuration not stated) | 22.63
43 | CCS(=O)(=O)CC(=O)NC(C)c1ccccc1Oc1ccccc1 (configuration not stated) | -28.15
44 | Cc1ccccc1-c1ncc(CNCc2csc(C(C)C)n2)s1 | -17.01
45 | Cc1ncccc1C(=O)Nc1cccc(C[S+](C)[O-])c1C (configuration not stated) | 31.58
46 | Cc1nn(C)c2sc(C(=O)N3CCCC(n4ccnc4C)C3)cc12 (configuration not stated) | 51.49
47 | Cc1cnn(CC2CCCN2Cc2nnc(C(C)C)o2)c1 (configuration not stated) | -12.82
48 | O=S1(=O)NC(C2CCN(Cc3ccccn3)CC2)Nc2ccccc21 (configuration not stated) | 30.31
49 | Cc1cc(CN2CCN(C(=O)NCc3c(C)noc3C)CC2)on1 | 70.27
50 | Cc1ccccc1C(C)NC(=O)Cc1c(C)nc2cc(=O)[nH]n2c1C (configuration not stated) | -18.39
51 | CC(C)N(Cc1cccnc1)C(=O)CCSc1ccc(C#N)cc1 | 16.72
52 | CC(NC(=O)N(C)Cc1cccc(OC(F)F)c1)c1nncn1C (configuration not stated) | 59.03
53 | OCc1csc(N2CCN(Cc3cccc(F)c3)CC2)n1 | 45.82
54 | CC(=O)N1CC2(CCCN2Cc2ccc(Cl)cc2)Cc2ccccc21 (configuration not stated) | 6.9
55 | COc1cccc(C(=O)NC(C)CCN2CCOCC2)c1F (configuration not stated) | -22.65
56 | c1csc(-c2noc(C3CN(Cc4ccc5c(c4)CCO5)C3)n2)c1 | 35.6
57 | COc1cc(N2CCC3(CCN(Cc4csc(C)n4)C3)CC2)ncn1 | 7.76
